# Measured values published in the supplement of paper PMC11150407.
# Where a name gives a salt, the structure may show the parent alone. In all, about 2,100 compounds went through this assay and about 180 (8.6%) showed an effect of 50% or more. For the sample, strong results were picked, then their nearest neighbours and some compounds at random.
# System: MOLM1 and UCSD/AML1 (averaged)
# Experiment: cell viability relative to DMSO control (POC); higher = less growth inhibition
# Settings: 1 µM; 72 h
# Protocol: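 Primary viability screen in the 3q26 EVI1-high AML cell lines MOLM1 and UCSD/AML1 (1.5e3 cells/well, 384-well), compounds at 1 uM for 72 h. ATP CellTiter-Glo read-out given as percent of viable cells over DMSO control (POC), averaged over duplicates. DMSO was the negative control and 5 uM etoposide the positive control. This mapping covers the MicroSource Spectrum and Selleck anticancer libraries (drug names).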
row,SMILES,cell viability
1,C=C1C(=O)[C@]23[C@H](CC[C@@H]1[C@@H]2O)[C@]12CO[C@@]3(O)[C@H](O)[C@H]1C(C)(C)CC[C@@H]2O,94.3%
2,CC1(C)CC2C1CCC1(C)OC2(C)CCC1O (stereo not drawn),91.4%
3,CC(C)=CCC/C(C)=C/COc1ccc2ccc(=O)oc2c1,92.6%
4,CC(C)(C)NCC(O)c1ccc(O)c(CO)c1 (racemic),93.2%
5,O=C(O)c1cc2cc(Cl)ccc2[nH]1,98.1%
6,O=C1c2c(O)ccc(O)c2C(=O)c2c(NCCNCCO)ccc(NCCNCCO)c21,8.27%
7,O=C1c2c(O)ccc(O)c2C(=O)c2c(NCCNCCO)ccc(NCCNCCO)c21 [Mitoxantrone Hydrochloride],2.15%
8,O=C1c2c(O)cccc2Cc2cccc(O)c21,102%
9,O=C1c2cccc(O)c2C(=O)c2c(O)cccc21,104%
10,NCCOB(c1ccccc1)c1ccccc1,117%
11,CC(C)CCC[C@@H](C)[C@H]1CC[C@H]2[C@@H]3CC(=O)[C@H]4C[C@@H](O)CC[C@]4(C)[C@H]3CC[C@]12C [5alpha-CHOLESTAN-3beta-OL-6-ONE],107%
12,Cc1ccc(C(=O)N(CCCN)[C@@H](c2oc3cc(Cl)ccc3c(=O)c2Cc2ccccc2)C(C)C)cc1,13.4%
13,Cc1ccc(C(=O)N(CCCN)[C@@H](c2nc3cc(Cl)ccc3c(=O)n2Cc2ccccc2)C(C)C)cc1,15.3%
14,CC(=O)O[C@@H]1C[C@H]2C(C)(C)C(=O)CC[C@]2(C)[C@H]2CC[C@@]3(C)[C@H](c4ccoc4)OC(=O)[C@H]4O[C@]43[C@@]21C,100%
15,CNC(=O)c1ccc(N2C(=S)N(c3ccc(C#N)c(C(F)(F)F)c3)C(=O)C2(C)C)cc1F [MDV3100 (Enzalutamide)],102%
16,CC(C)CC(NC(=O)[C@H](C)N)C(=O)O (mixture of isomers),105%
17,COc1cc(C)c(C(=O)Oc2cc(C)c(C(=O)O)c(O)c2C)c(OC)c1C,109%
18,CNS(=O)(=O)c1ccc(NC(=O)c2ccccc2C(=O)O)cc1,110%
19,Nc1nc(=O)c2[nH]c(=O)cnc2[nH]1,112%
20,C[C@]12CCC(=O)C=C1C=C[C@@H]1[C@@H]2CC[C@@]2(C)[C@H]1CC[C@@]21CCC(=O)O1,83.2%
21,CN1CCC(CNc2ccc3ncc(-c4cccc(OC(F)(F)F)c4)n3n2)CC1 [SGI-1776 free base],80%
22,O=c1c(O)cc([C@H]2Oc3cc(O)cc(O)c3C[C@H]2O)cc2c([C@H]3Oc4cc(O)cc(O)c4C[C@H]3O)cc(O)c(O)c12,104%
23,CN1CCN(CCOc2cc(OC3CCOCC3)c3c(Nc4c(Cl)ccc5c4OCO5)ncnc3c2)CC1 [Saracatinib (AZD0530)],47.7%
